Assay results from PubChem BioAssay.

Assay: budding yeast growth changes without added modifier – OD600, strain BY4716, 24 h, basal condition, primary screen (AID 1173)
Conditions: S. cerevisiae BY4716 growth, OD600, 24 h; higher = more signal, called active from +8 up or from −8 down

z-score, inactive:
COc1ccc(C(=O)Nc2cccc(CN3C(=O)[C@@]4(O[C@@H](CCn5cc([C@H](O)c6ccccc6)nn5)[C@H]([Si](C)(C)c5ccc(OC)cc5)[C@H]4C)c4ccccc43)c2)cc1 -1.74
COC(=O)[C@@]1(Cc2ccc(F)cc2)[C@H]2c3cc(C(=O)N4CCCC4)n(CCc4ccc(OC)c(Br)c4)c3C[C@H]2CN1C(=O)c1ccccc1 0.836
CC(C)N1C(=O)c2ccccc2[C@](C)(C(=O)NC2CC2)[C@@H]1c1ccc(CO)cc1 -0.708
CCCNC(=O)[C@@]1(C)c2ccccc2C(=O)N(Cc2ccc(OC(F)(F)F)cc2)[C@H]1c1ccc(CO)cc1 -0.0169
C=CCC(OC(C)=O)[C@@H]1[C@@H](N(Cc2ccc(-c3cccc(C(F)(F)F)c3)o2)C(=O)Cc2ccc(OC)cc2)c2cc(OCCCO)ccc2N1C(=O)Cc1ccc(OC)cc1 (some centres not stated) -1.2
COC(=O)[C@@]1(Cc2ccccc2)[C@H]2c3cc(C(=O)N(C)C)n(Cc4cc(F)c(F)c(F)c4)c3C[C@H]2CN1C(=O)c1ccccc1 0.989
C=C(C)[C@@H]1CC=C(C(O)C2C=CC3C(=O)N(Cc4ccccc4)C(=O)C3N2n2cnnc2)CC1 (some centres not stated) 0.349
